# Screening results as filed in PubChem.
# ROMK primary – ROMK potassium channel modulators, primary screen, cell-based, thallium flux, MLSMR library; B-score at 10 µM; ATP-sensitive inward rectifier potassium channel 1 (Homo sapiens), P48048; hit rate 2% among 130,000; Tet-inducible ROMK, thallium flux fluorescence; actives lie on both sides;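 active = signal ratio slope over the read window, or its plate-corrected B-score, at least 3 SD from the plate mean, either direction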;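 note: B-score of the F/F0 ratio slope over 7 to 12 s after thallium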
# Target sequence (P48048 whole entry, looked up): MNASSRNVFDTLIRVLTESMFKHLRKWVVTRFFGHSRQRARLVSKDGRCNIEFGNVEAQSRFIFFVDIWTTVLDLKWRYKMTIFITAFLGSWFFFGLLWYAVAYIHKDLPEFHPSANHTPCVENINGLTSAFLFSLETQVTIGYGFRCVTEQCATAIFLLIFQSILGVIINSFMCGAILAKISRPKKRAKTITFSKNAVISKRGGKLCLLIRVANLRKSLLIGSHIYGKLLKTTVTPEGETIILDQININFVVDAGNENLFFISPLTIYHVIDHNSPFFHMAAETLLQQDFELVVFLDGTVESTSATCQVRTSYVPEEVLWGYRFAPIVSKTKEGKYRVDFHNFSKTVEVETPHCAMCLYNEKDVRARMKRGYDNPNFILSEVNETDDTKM
# Tb hexokinase – Trypanosoma brucei hexokinase 1 inhibitors, primary screen, biochemical, G6PDH-coupled NADH absorbance, MLSCN library; recombinant TbHK1, G6PDH-coupled NADH A340; inhibition, % at 10 µM; hexokinase 1 [Trypanosoma brucei]; hit rate 0.11% among 220,000;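 active = inhibition of 50% or more in the single-dose primary screen; inactive = inhibition below 50%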
# Insulin prom up – insulin promoter activators in MIN6 cells, imaging, high-content screening, mouse beta cells. MIN6 insulin promoter-GFP reporter; hits give high values. z-score at 5 µM. hit rate 0.3% among 190,000. AID 1625, 2009;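 active = z-score above 3 at 5 µM with at least 500 cells counted in the well; inconclusive = wells under 500 cells, flagged as cytotoxic or low count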
# Insulin prom inh – inhibitors of insulin promoter-driven GFP, primary screen, imaging, TRM-6 cells (human fetal islet line), eGFP reporter, cell count; hit rate 0.9% among 130,000; inhibition, % at 2 µM; reporter expression induced with tamoxifen;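 active = inhibition above the mean plus 3 SD, with well images judged a real hit on visual review, cut at about 60% in these data, passing the limit was not always enough; inconclusive = inhibition over the cutoff but images rejected on review; inactive = inhibition not above the cutoff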
# HSV augment – enhancers of HSV replication in host cells, fold increase, host cell viability; hit rate 0.005% among 220,000; maximum fold increase; HSV replication augmentation in cells; in the data active = maximum fold increase above about 1.5; inconclusive = no clear call, values can overlap the other calls; tested in PC3 cells
# * marks the source's active call; other numbers are inactive results; i = inactive; ? = inconclusive; · = no result shown. Many of the other results were omitted from the sample, so hits are more common in it than they were.
SMILES,ROMK primary,Tb hexokinase,Insulin prom up,Insulin prom inh,HSV augment
CCOC(=O)CNC(=O)c1cn(C)c(=O)c2cc(OC)c(OC)cc12,·,14,3.2*,·,i
CCN(C(=O)c1cn(C)c(=O)c2cc(OC)c(OC)cc12)c1ccccc1C,·,-8,0.06,81*,i
COc1ccc2nc(C)cc(C(=O)O)c2c1,·,-9,0.58,·,i
CCOC(=O)c1cnc(-c2ccccc2)nc1N,-0.11,-1,0.4,95*,i
CCN1C(=O)C(C(=O)c2ccccc2)SC1=S (stereo not given),1.4,-7,-0.23,-18,i
CC(C)(C)NC(=O)CN(C(=O)CS(=O)CC(=O)Nc1ccc(F)cc1)c1ccc2c(c1)OCCO2 (stereo not given),0.6,1,0.09,9,i
Cc1ccc(/C=C2\SC(=S)N(C(Cc3ccccc3)C(=O)O)C2=O)cc1 (stereo not given),-3*,39,0.03,27,i
O=C(CSc1nc2ccccc2c(=O)n1-c1ccc(F)cc1F)c1c[nH]c2ccccc12,0.34,-1,·,-36,i
Cc1ccc(NC(=O)c2cccc3c2-c2ccccc2C3=O)cc1C,0.64,-15,0.03,-31,i
Cc1ccc(C(C(=O)NC2CCCCC2)N(Cc2ccco2)C(=O)Cn2cnc3ccccc32)cc1 (stereo not given),-3.3*,-6,0.04,25,i
CC(=O)Nc1ccc(NC(=O)c2ccc(CSc3ccccc3)o2)cc1,-0.51,0,0.75,82*,i
CC1=CC(c2ccc(Cl)cc2)n2nc(NC(=O)CCC(=O)O)nc2N1 (stereo not given),·,-17,0.03,·,i
CCOc1ccc2nc(/N=C/c3c(C)[nH]n(-c4ccccc4)c3=O)sc2c1,2.6*,24,0.74,·,i
CSC(=S)N/N=C/c1ccc(Br)cc1,2,-1,-0.39,25,i
CSc1ccc(CN2CCN(C3CCCC3)C(CCO)C2)cc1 (stereo not given),-0.83,-11,-0.02,·,i
CCOC(=O)N1CCC(NC(=O)c2cc(C(=O)Nc3ccc(OC)c(OC)c3)ccc2CO)CC1,0.35,-3,3.4*,·,i
N#Cc1c(-c2cccs2)nc(SCc2ccc(Cl)cc2)[nH]c1=O,3.6*,6,·,40,i
Cc1ccc(Cl)cc1N1CCN(C(=O)CN2C(=O)c3cccc4cccc2c34)CC1,-2.8*,4,·,60,i
C[N+]12CCCCC1C(COC(=O)c1ccc3c(c1)OCO3)CCC2 (stereo not given),-0.12,-3,0.5,75*,·
N#CCCn1cc(/C=C(\C#N)c2nc3ccccc3s2)c(-c2ccc(F)cc2)n1,·,-18,0.44,74*,i
CCCCCn1nc(C(=O)OCC(=O)c2c(N)n(C)c(=O)n(C)c2=O)c2ccccc2c1=O,0.31,-8,·,71*,i
CC1CN(C(=O)CCn2c(=O)oc3ccccc32)CC(C)O1 (stereo not given),0.19,-7,8*,·,i
COc1cc(/C=C2\C(C)=C(C#N)c3nc(N)c(C#N)c(C)c32)ccc1OCC(=O)O,0.82,-20,-0.76,·,?
Cc1cccc(NC(=S)N(CCN(C)C)Cc2cccs2)c1,-0.94,4,-0.72,-7,i
COc1ccc(Nc2nc(-c3c(C)nc4ncccn34)cs2)cc1,3.1*,-2,-0.72,-138,i
SMILES,ROMK primary,Tb hexokinase,Insulin prom up,Insulin prom inh,HSV augment
CCS(=O)(=O)c1ccc2oc(SCC(=O)NC3CCCC(C)C3C)nc2c1 (stereo not given),0.047,-3,4.3*,-93,i
O=C(Cn1nnc2ccccc21)N/N=C/c1ccco1,·,2,2.1,·,i
COC(=O)c1ccccc1NC(=O)CSc1nccc(C)n1,-0.037,-12,-0.11,-33,i
CSC(=S)N/N=C/c1ccc(N(C)C)cc1,2.7*,3,-1,27,i
Cc1nnc(-c2cnn(C)c2N)n1Cc1cccc(Cl)c1,0.31,-6,0.62,89*,i
CCOC(=O)c1[nH]c(C)c(C(=O)c2cc(F)ccc2F)c1C,·,-2,-1.8,70*,·
COC(=O)CSc1nnc(CNC(=O)c2cc(OC)cc(OC)c2)n1-c1ccc(F)cc1,0.36,3,-0.22,22,i
O=C(NCCSC1CCCCC1)c1ccccc1,-0.17,-2,-0.25,·,i
CCc1nccn1Cc1cc(C=O)ccc1OC,-0.093,-1,0.42,·,i
COc1ccc2c(c1)-c1nc(/N=C/c3c(O)ccc4ccccc34)sc1CC2,·,24,·,69,i
COc1ccc(Cn2c(=O)c3cccnc3n(Cc3ccc([N+](=O)[O-])cc3)c2=O)cc1,2.8*,-3,·,·,i
Cc1nc2c([nH]c3ccc(Br)cc32)s1,0.59,6,0.37,95*,i
COc1ccc(C(C(N)=O)c2ncc(C(F)(F)F)cc2Cl)cc1OC (stereo not given),0.88,-5,0.29,·,i
Cn1nnc(NC(=O)C(c2ccccc2)c2ccccc2)n1,·,3,·,42,i
COc1cc(OC)cc(C(=O)Nc2cccc(C(C)=O)c2)c1,0.87,0,3.5*,25,i
COCCn1c(SCCOc2ccccc2)nc2ccccc2c1=O,-0.38,2,-1,·,i
O=c1[nH]c(CSc2ccccn2)nc2c1oc1ccccc12,·,-5,-0.36,·,i
O=C(O)c1cccc(Nc2cc(Cl)c3nonc3c2[N+](=O)[O-])c1,0.68,-12,0.35,·,i
CCC(C(=O)NCc1ccco1)N(C(=O)CNS(=O)(=O)c1ccc(C)cc1)c1ccccc1OC (stereo not given),0.79,10,0.6,-39,i
CC(C)c1ccc(S(=O)(=O)/N=C2/C=C(Sc3ncn[nH]3)C(=O)c3ccccc32)cc1,-2.6*,4,1.3,-118,i
Cc1ccc(/C=C2\CCC3=C2OC(N)=C(C#N)C3c2ccc(C)cc2)cc1 (stereo not given),-4.9*,-8,2.1,·,?
COc1ccc(C)cc1NC(=O)COC(C)=O,0.47,0,3.5*,-15,i
CC1(C)Cc2c(sc3ncn4nnnc4c23)CO1,-0.85,·,0.25,·,·
Cc1c(CCO)sc[n+]1CC(=O)OCCC12CC3CC(CC(C3)C1)C2,-0.1,7,0.17,67*,i
CCOc1ccccc1NC(=O)Cc1ccccc1OC,0.44,2,-0.35,81*,i
CN(C)C(=O)CN(c1ccc2c(c1)OCO2)S(C)(=O)=O,·,2,3.6*,71*,i
Cc1ccc(NC(=O)Nc2ccnc(-c3cccnc3)n2)cc1,3.1,-3,-0.23,23,i
COc1cccc(Nc2c3c(nc4c(-c5ccccc5)c(C)nn24)CCC3)c1,·,-15,-0.14,94*,i
COc1ccc(-c2c3c(=O)n(C)c(=O)n(C)c3cn2Cc2cccnc2)cc1,1.3,-7,0.29,73*,i
Cc1cc2c(cc1C)CSC(c1ccc3ccccc3c1O)SC2,0.15,-4,0.2,63*,i
